Source: PMC7862700, “An all-to-all approach to the identification of sequence-specific readers for epigenetic DNA modifications on cytosine”

Experiments:
Test in all cases: DAPPL (digital affinity profiling via proximity ligation, sequencing); 10 mM Tris-HCl pH 7.5, 50 mM NaCl, 1 mM DTT, 4% glycerol, room temperature, 30 min; GST-TFs on glutathione beads, 16-mer random dsDNA library, 0.1% formaldehyde crosslink after washing; high values mean tight binding
[1] = target: T1, FLI1 (Homo sapiens, UniProt Q01543 1-452); settings: protein: recombinant; tags: N-terminal GST; dsDNA, one strand shown
T1 sequence: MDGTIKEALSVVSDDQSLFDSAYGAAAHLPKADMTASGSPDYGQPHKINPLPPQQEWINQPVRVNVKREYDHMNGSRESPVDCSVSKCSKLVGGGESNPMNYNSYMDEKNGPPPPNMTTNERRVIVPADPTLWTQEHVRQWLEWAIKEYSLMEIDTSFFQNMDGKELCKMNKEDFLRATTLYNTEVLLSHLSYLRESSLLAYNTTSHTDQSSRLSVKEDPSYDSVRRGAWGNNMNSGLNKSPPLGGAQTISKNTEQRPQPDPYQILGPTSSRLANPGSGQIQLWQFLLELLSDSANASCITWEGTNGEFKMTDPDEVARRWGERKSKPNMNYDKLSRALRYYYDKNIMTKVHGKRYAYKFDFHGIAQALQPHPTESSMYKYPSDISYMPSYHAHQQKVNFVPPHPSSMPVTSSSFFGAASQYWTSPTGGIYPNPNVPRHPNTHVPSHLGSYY
Procedure, shortened: (§1)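 A tag-only sample was pooled with DNA-barcoded human transcription factors that had been expressed in yeast as GST fusions and captured on glutathione beads. The pools were incubated for 30 min at room temperature with 200 nmole of a random double-stranded 16-mer DNA library in Tris/NaCl/DTT/glycerol buffer, then washed, crosslinked with 0.1% formaldehyde, proximity-ligated (BsaI/T4 ligase, 1 h, 37 °C), PCR-amplified and sequenced on an Illumina NextSeq500. Binding signal is each hexamer's read frequency for a factor divided by its frequency for the tag-only sample.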

[2] = target: T2, ELK1 (Homo sapiens, UniProt P19419 1-428); settings: protein: recombinant; tags: N-terminal GST; dsDNA, one strand shown
T2 sequence: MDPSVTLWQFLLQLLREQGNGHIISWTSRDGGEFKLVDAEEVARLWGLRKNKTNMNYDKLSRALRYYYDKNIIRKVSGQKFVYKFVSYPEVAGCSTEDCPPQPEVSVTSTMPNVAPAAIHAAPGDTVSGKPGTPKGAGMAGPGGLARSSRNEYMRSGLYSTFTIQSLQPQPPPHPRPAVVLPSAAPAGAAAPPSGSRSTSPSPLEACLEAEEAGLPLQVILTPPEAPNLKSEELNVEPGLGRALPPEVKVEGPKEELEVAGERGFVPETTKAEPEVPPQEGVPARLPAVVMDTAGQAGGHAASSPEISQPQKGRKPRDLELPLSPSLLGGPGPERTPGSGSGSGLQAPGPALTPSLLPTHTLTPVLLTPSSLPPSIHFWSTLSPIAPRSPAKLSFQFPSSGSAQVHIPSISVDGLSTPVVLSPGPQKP
Procedure, shortened: as §1

[3] = target: T3, GABPA (Homo sapiens, UniProt Q06546 1-454); settings: protein: recombinant; tags: N-terminal GST; dsDNA, one strand shown
T3 sequence: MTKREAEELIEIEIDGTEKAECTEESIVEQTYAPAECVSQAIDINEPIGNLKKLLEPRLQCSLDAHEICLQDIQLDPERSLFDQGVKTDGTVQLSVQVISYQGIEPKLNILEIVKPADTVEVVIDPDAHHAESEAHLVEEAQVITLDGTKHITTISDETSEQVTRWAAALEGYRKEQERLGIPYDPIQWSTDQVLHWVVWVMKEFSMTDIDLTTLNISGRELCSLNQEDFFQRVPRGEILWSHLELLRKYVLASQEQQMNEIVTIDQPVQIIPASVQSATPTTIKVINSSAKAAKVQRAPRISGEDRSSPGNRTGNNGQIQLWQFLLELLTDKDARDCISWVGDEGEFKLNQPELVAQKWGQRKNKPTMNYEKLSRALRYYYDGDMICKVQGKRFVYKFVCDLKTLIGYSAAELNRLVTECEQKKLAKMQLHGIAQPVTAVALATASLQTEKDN
Procedure, shortened: as §1

[4] = target: T4, ERG (Homo sapiens, UniProt P11308 1-479); settings: protein: recombinant; tags: N-terminal GST; dsDNA, one strand shown
T4 sequence: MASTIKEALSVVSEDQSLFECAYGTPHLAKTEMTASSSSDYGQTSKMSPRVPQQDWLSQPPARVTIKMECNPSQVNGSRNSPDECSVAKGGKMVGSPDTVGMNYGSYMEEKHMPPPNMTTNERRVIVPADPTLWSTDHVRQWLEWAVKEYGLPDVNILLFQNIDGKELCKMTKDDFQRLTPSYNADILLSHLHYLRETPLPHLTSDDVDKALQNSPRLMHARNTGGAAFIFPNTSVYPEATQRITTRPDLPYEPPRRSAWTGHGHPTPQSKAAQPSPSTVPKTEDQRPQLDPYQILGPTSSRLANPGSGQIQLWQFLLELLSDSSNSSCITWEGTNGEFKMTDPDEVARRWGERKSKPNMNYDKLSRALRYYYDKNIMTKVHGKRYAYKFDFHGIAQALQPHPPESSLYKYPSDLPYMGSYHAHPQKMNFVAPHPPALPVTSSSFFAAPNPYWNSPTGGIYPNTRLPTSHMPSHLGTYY
Procedure, shortened: as §1

[5] = target: ELF1 (Homo sapiens, UniProt P32519 1-619); settings: protein: recombinant; tags: N-terminal GST; dsDNA, one strand shown
Chain of ELF1 (P32519 whole entry): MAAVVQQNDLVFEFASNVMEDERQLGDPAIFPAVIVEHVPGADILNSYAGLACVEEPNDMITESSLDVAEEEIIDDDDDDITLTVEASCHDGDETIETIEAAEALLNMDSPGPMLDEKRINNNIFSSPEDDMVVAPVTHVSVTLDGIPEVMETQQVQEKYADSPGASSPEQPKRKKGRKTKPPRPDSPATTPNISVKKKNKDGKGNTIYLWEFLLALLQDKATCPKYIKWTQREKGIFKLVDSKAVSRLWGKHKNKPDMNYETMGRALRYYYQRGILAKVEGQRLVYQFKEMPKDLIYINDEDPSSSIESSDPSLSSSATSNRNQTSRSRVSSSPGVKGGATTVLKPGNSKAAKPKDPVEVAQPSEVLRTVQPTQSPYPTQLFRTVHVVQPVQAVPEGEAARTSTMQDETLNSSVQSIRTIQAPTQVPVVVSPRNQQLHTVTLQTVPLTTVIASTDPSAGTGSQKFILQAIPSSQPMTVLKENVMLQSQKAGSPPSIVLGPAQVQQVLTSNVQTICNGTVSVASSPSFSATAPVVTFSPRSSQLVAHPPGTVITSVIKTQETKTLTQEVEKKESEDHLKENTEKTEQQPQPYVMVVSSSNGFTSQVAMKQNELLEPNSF
Procedure, shortened: as §1

[6] = target: T5, EHF (Homo sapiens, UniProt Q9NZC4 1-300); settings: protein: recombinant; tags: N-terminal GST; dsDNA, one strand shown
T5 sequence: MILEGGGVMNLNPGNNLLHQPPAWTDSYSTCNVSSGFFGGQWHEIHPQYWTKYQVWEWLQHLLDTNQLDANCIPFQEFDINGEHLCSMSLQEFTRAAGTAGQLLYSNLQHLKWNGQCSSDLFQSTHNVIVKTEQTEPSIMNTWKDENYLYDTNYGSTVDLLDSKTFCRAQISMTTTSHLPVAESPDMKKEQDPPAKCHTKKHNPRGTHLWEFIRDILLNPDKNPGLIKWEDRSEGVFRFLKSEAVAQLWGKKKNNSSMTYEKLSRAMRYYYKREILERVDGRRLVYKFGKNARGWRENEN
Procedure, shortened: as §1

[7] = target: SPI1 (Homo sapiens, UniProt P17947 1-270); settings: protein: recombinant; tags: N-terminal GST; dsDNA, one strand shown
Procedure, shortened: as §1

[8] = target: SPIB (Homo sapiens, UniProt Q01892 1-262); settings: protein: recombinant; tags: N-terminal GST; dsDNA, one strand shown
Chain of SPIB (Q01892 whole entry): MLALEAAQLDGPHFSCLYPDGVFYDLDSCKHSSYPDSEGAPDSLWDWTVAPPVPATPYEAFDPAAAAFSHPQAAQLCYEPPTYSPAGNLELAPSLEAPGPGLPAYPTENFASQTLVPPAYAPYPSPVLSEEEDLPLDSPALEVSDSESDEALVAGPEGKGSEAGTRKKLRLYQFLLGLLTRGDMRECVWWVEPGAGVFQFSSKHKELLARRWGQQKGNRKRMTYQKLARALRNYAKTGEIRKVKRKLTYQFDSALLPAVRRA
Procedure, shortened: as §1

[9] = target: T6, ELK3 (Homo sapiens, UniProt P41970 1-407); settings: protein: recombinant; tags: N-terminal GST; dsDNA, one strand shown
T6 sequence: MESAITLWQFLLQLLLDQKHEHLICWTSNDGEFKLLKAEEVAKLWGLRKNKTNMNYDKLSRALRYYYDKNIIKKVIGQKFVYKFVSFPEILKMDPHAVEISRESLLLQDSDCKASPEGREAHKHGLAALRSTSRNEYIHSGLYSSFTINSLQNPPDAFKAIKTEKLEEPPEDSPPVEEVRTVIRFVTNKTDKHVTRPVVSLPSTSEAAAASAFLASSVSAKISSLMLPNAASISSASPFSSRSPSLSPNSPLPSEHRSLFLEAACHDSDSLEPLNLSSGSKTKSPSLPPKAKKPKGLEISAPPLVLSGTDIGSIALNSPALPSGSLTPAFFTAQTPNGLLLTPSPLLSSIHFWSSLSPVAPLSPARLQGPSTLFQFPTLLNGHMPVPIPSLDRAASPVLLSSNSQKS
Procedure, shortened: as §1

[10] = target: T7, FEV (Homo sapiens, UniProt Q99581 1-238); settings: protein: recombinant; tags: N-terminal GST; dsDNA, one strand shown
T7 sequence: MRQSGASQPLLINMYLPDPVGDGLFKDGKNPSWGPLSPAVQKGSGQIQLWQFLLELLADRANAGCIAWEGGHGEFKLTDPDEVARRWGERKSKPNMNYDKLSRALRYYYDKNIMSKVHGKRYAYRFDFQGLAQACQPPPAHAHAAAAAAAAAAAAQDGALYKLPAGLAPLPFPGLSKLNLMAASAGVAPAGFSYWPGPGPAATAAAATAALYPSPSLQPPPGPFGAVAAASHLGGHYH
Procedure, shortened: as §1

[11] = target: ETV5 (Homo sapiens, UniProt P41161 1-510); settings: protein: recombinant; tags: N-terminal GST; dsDNA, one strand shown
Chain of ETV5 (P41161 whole entry): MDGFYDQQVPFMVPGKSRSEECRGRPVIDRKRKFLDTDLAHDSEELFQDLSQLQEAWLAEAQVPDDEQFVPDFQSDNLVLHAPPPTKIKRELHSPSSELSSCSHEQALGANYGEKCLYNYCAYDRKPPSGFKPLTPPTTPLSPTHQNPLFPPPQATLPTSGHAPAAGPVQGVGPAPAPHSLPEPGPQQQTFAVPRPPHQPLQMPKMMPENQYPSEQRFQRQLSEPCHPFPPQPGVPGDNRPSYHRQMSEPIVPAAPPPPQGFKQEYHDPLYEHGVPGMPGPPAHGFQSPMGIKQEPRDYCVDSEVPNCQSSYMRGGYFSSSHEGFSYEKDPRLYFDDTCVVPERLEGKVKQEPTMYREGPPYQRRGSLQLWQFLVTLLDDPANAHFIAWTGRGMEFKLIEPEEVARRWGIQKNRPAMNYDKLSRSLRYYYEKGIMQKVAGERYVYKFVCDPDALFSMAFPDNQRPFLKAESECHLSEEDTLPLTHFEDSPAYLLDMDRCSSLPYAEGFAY
Procedure, shortened: as §1

[12] = target: HSF1 (Homo sapiens, UniProt Q00613 1-529); settings: protein: recombinant; tags: N-terminal GST; chain copies: 3; dsDNA, one strand shown
Chain of HSF1 (Q00613 whole entry): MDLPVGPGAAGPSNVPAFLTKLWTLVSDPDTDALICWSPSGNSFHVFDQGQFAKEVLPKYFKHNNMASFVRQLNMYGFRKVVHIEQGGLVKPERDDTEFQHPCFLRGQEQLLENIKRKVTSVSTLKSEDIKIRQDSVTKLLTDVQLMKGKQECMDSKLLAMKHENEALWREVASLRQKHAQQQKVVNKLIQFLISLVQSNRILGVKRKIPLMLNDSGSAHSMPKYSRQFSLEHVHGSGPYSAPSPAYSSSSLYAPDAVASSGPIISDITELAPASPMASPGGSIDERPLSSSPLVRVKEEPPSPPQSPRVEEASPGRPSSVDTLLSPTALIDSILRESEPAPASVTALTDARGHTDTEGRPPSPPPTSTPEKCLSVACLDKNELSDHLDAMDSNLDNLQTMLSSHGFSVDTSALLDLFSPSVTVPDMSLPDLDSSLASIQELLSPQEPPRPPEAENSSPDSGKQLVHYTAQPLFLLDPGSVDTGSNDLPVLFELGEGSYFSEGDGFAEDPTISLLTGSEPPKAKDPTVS
Procedure, shortened: as §1

[13] = target: T8, SPIC (Homo sapiens, UniProt Q8N5J4 1-248); settings: protein: recombinant; tags: N-terminal GST; dsDNA, one strand shown
T8 sequence: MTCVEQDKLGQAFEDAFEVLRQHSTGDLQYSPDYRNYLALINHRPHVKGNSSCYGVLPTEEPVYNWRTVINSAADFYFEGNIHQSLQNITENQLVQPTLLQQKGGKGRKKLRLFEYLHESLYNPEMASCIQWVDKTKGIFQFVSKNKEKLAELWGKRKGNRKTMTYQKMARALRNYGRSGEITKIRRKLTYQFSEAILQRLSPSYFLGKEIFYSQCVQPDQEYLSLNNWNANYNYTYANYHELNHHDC
Procedure, shortened: as §1

[14] = target: ELF4 (Homo sapiens, UniProt Q99607 1-663); settings: protein: recombinant; tags: N-terminal GST; dsDNA, one strand shown
Chain of ELF4 (Q99607 whole entry): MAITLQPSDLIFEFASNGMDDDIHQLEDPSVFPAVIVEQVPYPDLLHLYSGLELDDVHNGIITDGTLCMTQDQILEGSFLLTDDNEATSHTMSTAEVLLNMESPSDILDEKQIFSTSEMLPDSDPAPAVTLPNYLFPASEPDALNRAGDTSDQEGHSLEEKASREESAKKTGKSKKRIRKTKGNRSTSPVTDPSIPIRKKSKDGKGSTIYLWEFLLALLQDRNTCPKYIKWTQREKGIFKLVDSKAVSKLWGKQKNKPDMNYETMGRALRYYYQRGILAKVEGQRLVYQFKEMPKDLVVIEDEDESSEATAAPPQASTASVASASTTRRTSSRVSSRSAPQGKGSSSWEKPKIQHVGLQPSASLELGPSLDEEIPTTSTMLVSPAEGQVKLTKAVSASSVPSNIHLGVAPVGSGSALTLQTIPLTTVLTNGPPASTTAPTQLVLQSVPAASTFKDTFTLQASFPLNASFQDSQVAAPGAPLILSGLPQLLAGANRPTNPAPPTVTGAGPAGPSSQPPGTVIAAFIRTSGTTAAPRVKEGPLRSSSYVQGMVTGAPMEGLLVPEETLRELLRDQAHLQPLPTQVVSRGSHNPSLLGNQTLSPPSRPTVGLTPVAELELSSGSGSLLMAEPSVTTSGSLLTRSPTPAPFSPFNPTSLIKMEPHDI
Procedure, shortened: as §1

[15] = target: T9, ELK4 (Homo sapiens, UniProt P28324-2 1-405); settings: protein: recombinant; tags: N-terminal GST; dsDNA, one strand shown
T9 sequence: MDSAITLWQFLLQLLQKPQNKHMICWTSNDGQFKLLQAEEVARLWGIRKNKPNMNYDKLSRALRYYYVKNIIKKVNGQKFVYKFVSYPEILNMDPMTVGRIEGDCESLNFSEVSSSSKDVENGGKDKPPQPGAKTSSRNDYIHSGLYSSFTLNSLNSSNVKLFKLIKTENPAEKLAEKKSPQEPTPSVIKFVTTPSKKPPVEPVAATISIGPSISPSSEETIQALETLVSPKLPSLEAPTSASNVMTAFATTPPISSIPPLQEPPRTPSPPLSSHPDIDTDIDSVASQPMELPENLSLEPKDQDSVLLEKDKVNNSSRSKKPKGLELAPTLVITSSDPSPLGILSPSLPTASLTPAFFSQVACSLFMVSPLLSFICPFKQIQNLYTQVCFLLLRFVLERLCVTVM
Procedure, shortened: as §1

[16] = target: T10, ETV2 (Homo sapiens, UniProt O00321 1-342); settings: protein: recombinant; tags: N-terminal GST; dsDNA, one strand shown
T10 sequence: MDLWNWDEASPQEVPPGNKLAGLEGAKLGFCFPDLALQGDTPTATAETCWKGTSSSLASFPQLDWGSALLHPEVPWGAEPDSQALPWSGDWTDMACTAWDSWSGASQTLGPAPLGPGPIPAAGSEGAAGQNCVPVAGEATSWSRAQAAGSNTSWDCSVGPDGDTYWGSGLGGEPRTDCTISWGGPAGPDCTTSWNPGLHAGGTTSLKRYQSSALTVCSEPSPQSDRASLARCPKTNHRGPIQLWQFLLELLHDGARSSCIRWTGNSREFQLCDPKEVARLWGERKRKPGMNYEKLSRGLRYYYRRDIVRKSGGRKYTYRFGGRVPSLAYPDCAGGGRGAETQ
Procedure, shortened: as §1

[17] = target: T11, ELF3 (Homo sapiens, UniProt P78545 1-371); settings: protein: recombinant; tags: N-terminal GST; dsDNA, one strand shown
T11 sequence: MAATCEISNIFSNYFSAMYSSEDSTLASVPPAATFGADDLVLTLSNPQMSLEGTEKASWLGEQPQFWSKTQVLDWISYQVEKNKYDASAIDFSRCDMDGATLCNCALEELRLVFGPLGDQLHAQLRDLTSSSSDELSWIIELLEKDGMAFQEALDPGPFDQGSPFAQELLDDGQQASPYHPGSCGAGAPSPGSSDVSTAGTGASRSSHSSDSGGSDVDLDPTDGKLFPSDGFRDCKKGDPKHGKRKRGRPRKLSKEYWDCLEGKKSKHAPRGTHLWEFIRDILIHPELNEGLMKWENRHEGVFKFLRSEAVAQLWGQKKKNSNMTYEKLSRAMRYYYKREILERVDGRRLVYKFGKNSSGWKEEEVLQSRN
Procedure, shortened: as §1

[18] = target: CRX (Homo sapiens, UniProt O43186 1-299); settings: protein: recombinant; tags: N-terminal GST; dsDNA, one strand shown
Chain of CRX (O43186 whole entry): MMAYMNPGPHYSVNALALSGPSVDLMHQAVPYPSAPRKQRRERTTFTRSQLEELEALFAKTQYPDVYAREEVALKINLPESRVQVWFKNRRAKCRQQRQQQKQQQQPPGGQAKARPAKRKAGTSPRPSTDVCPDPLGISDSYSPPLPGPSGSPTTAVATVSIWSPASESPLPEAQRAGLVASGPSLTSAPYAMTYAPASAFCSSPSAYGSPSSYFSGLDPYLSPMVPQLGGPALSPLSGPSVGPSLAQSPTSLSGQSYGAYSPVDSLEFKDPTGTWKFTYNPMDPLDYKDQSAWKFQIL
Procedure, shortened: as §1

[19] = target: ETV1 (Homo sapiens, UniProt P50549 1-477); settings: protein: recombinant; tags: N-terminal GST; dsDNA, one strand shown
Chain of ETV1 (P50549 whole entry): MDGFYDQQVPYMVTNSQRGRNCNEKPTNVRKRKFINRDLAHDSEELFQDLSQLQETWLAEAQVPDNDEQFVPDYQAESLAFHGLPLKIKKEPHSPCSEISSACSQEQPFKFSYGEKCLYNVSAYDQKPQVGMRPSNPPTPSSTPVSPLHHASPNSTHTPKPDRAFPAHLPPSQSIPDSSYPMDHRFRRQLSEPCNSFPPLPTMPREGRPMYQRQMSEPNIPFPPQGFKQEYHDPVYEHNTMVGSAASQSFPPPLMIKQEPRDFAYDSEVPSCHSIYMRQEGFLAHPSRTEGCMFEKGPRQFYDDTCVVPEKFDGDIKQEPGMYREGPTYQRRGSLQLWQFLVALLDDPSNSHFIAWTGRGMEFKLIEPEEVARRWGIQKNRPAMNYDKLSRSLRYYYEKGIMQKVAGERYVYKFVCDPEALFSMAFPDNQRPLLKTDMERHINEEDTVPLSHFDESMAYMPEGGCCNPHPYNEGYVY
Procedure, shortened: as §1

TTCAAC
binding signal [1]: 1.3 fold enrichment (6-mer frequency, TF over GST control) | binding signal [2]: 1.31 fold enrichment (6-mer frequency, TF over GST control) | binding signal [3]: 1.24 fold enrichment (6-mer frequency, TF over GST control) | binding signal [4]: 1.26 fold enrichment (6-mer frequency, TF over GST control) | binding signal [5]: 1.33 fold enrichment (6-mer frequency, TF over GST control) | binding signal [6]: 1.32 fold enrichment (6-mer frequency, TF over GST control) | binding signal [7]: 1.28 fold enrichment (6-mer frequency, TF over GST control) | binding signal [8]: 1.38 fold enrichment (6-mer frequency, TF over GST control) | binding signal [9]: 1.29 fold enrichment (6-mer frequency, TF over GST control) | binding signal [10]: 1.29 fold enrichment (6-mer frequency, TF over GST control) | binding signal [11]: 1.29 fold enrichment (6-mer frequency, TF over GST control) | binding signal [12]: 1.14 fold enrichment (6-mer frequency, TF over GST control) | binding signal [13]: 1.24 fold enrichment (6-mer frequency, TF over GST control) | binding signal [14]: 1.28 fold enrichment (6-mer frequency, TF over GST control) | binding signal [15]: 1.33 fold enrichment (6-mer frequency, TF over GST control) | binding signal [16]: 1.31 fold enrichment (6-mer frequency, TF over GST control) | binding signal [17]: 1.38 fold enrichment (6-mer frequency, TF over GST control) | binding signal [18]: 1.15 fold enrichment (6-mer frequency, TF over GST control) | binding signal [19]: 1.35 fold enrichment (6-mer frequency, TF over GST control)
